Rows were chosen to be rich in hits. Some 3.4% of all compounds tested hit in one or more screens of this group.
FBW7 activator – activators of human E3 ligase FBW7; AID 1259310; normalized activity (activation), % at 26.1 µM; 0.13% of 650,000 active; Q969H0; AlphaScreen FBW7–phospho-cyclin E peptide binding, activator screen; in the data active = normalized activity above about 1.9%;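 note: purified mutant Fbw7 with reduced substrate affinity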
Target sequence (Q969H0 whole entry, looked up): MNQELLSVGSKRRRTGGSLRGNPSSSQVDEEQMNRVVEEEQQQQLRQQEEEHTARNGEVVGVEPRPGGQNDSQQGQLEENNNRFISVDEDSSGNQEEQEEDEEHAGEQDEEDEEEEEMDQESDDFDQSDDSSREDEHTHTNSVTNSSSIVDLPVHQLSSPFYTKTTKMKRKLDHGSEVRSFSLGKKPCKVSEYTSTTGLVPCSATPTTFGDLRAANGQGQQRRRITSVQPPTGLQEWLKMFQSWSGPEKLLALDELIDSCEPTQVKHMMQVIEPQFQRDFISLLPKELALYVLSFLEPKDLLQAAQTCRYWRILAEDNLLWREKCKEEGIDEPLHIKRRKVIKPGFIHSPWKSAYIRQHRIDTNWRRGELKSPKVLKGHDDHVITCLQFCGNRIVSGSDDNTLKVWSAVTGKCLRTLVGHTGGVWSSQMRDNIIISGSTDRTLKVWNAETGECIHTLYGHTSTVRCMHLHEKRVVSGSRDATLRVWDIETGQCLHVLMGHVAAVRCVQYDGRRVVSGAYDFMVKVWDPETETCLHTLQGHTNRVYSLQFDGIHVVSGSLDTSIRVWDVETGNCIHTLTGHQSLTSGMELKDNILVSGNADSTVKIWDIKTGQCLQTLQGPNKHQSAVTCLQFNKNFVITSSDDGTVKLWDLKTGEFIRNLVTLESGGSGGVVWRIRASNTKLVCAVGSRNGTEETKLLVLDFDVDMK
MITF primary – blocks human microphthalmia-associated transcription factor; O75030; inhibition, % at 2.6 µM; 0.91% of 650,000 active; AlphaScreen MITF homodimerization, bead proximity signal; in the data active = inhibition above about 50%;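 note: 0% = vehicle wells with protein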
TEAD-YAP inh – TEAD-YAP interaction inhibition | AID 1259422 | 1.4% of 640,000 active | HEK-TIYL cells, TEAD-Gal4/YAP UAS-luciferase luminescence | inhibition, % at 9.12 µM; in the data active = inhibition above about 32%;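 note: 0% = median of test compound wells and 100% = reference inhibitor wells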
GPR151 ag – activates the human receptor GPR151 | Q8TDV0 | PathHunter beta-arrestin GPR151 cells, luminescence | activation, % at 11.2 µM | 1% of 650,000 active | AID 1508602; in the data active = activation above about 4.9%;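 note: 0% = median of compound wells and 100% = cells with positive control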
GPR151 conf act – human GPR151 activation, confirmation screen. shares compounds with GPR151 ag. activation, % at 11.2 µM. 6,700 tested, under 10 active. GPR151 PathHunter beta-arrestin cells, luminescence, 90 min; % of EA-reagent control over plate median;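 active = mean percent activation across replicates above the confirmation screen cutoff of 4.91%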
GPR119 counter – counter-screen for GPR151 activators: effect on human GPR119. shares compounds with GPR151 ag. activation, % at 11.2 µM. GPR119 PathHunter beta-arrestin cells, luminescence, 90 min; 0 = compound-well median, 100 = enzyme-acceptor control. 0.3% of 6,700 active;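 active = mean percent activation in the counterscreen above 29.09%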;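 note: counterscreen on off-target GPR119 to flag nonselective hits from the GPR151 activator screen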
The depositor's hits bear a star; ! = a repeat was not active.

What do the screens show for `COc1ccc(C[C@H](N)C(=O)N[C@@H]2[C@@H](CO)OC(n3cnc4c(N(C)C)ncnc43)[C@@H]2O)cc1` (stereo partly specified)?
FBW7 activator: 0.1; MITF primary: -3.8; TEAD-YAP inh: 100.1*; GPR151 ag: 6.8*!; GPR151 conf act: 1.8; GPR119 counter: -0.1

How did CC[n+]1c(I)ccc2cc(OC)ccc21 do in these assays?
FBW7 activator: -0.2; MITF primary: -1.3; TEAD-YAP inh: -1.5; GPR151 ag: 1.7

How did COc1cc(OC)c(OC)cc1CN1CCN(C(=O)c2cccc(Cl)c2)CC1 do in these assays?
FBW7 activator: -0.1; MITF primary: 25.9; TEAD-YAP inh: 1.2; GPR151 ag: 0.1

Results for N#C/C(=C\Nc1ccc(S(N)(=O)=O)cc1)c1nc(-c2ccc3c(c2)OCO3)cs1 ?
FBW7 activator: 0.8; MITF primary: -23.5; TEAD-YAP inh: 14.5; GPR151 ag: -0.7

What do the screens show for `CCOc1ccccc1CNCCNC(=O)c1nonc1N`?
FBW7 activator: 0.1; MITF primary: 7.1; TEAD-YAP inh: 6.5; GPR151 ag: 6.3*; GPR151 conf act: -0.1; GPR119 counter: -6.2

What do the screens show for `S=C1NC2(CCCCC2)NN1c1ccccc1`?
FBW7 activator: 0.0; MITF primary: 13.1; TEAD-YAP inh: 3.9; GPR151 ag: 6.6*; GPR151 conf act: -0.2; GPR119 counter: -9.7

How did CC(C)(C)c1ccc(C(=O)N/N=C/c2ccc([N+](=O)[O-])o2)cc1 do in these assays?
FBW7 activator: 0.2; MITF primary: -16.8; TEAD-YAP inh: 1.3; GPR151 ag: 0.7

How did CC1(C)NC(=O)N(CCOc2ccc(OCc3ccccc3)cc2)C1=O do in these assays?
FBW7 activator: 0.0; MITF primary: 5.6; TEAD-YAP inh: -0.8; GPR151 ag: 7.2*; GPR151 conf act: -0.1; GPR119 counter: -16.7

How did FC(F)(F)c1ccc(-c2cnnc(N3CCN(Cc4cccnc4)CC3)n2)cc1 do in these assays?
FBW7 activator: -0.2; MITF primary: -2.3; TEAD-YAP inh: 6.4; GPR151 ag: 6.0*; GPR151 conf act: -0.4; GPR119 counter: -2.4

Results for CCOCCn1c(=O)c2c(nc3n2CC(C)CN3c2ccccc2C)n(C)c1=O (stereo unspecified) ?
FBW7 activator: -0.1; MITF primary: 12.3; TEAD-YAP inh: 7.6; GPR151 ag: 1.5

How did COc1ccc(C(=O)C[n+]2cccc(Br)c2)cc1 do in these assays?
FBW7 activator: -0.1; MITF primary: -5.8; TEAD-YAP inh: -5.5; GPR151 ag: 0.2

What do the screens show for `CC(=O)N1CCC(N(C(=O)Nc2c(F)cccc2F)C(C)C)CC1`?
FBW7 activator: -0.1; MITF primary: 4.6; TEAD-YAP inh: -4.2; GPR151 ag: 9.1*; GPR151 conf act: -0.8; GPR119 counter: 0.5

Results for COc1ccc(N2CCN(S(=O)(=O)c3ccc(C)cc3)CC2)c([N+](=O)[O-])c1 ?
FBW7 activator: -0.1; MITF primary: -0.7; TEAD-YAP inh: -2.1; GPR151 ag: -1.2

What do the screens show for `COc1cc2c(cc1NC(=O)c1ccoc1C)oc1ccccc12`?
FBW7 activator: 0.0; MITF primary: -5.6; TEAD-YAP inh: -65.1; GPR151 ag: 5.2*; GPR151 conf act: -0.3; GPR119 counter: 3.3

How did CC(C)NC(=O)c1cccc(NC(=O)Nc2ccc(-c3cn[nH]c3)cc2OCCN(C)C)c1 do in these assays?
FBW7 activator: -0.2; MITF primary: -38.3; TEAD-YAP inh: -2.4; GPR151 ag: 5.3*; GPR151 conf act: 0.8; GPR119 counter: -2.8

How did O=C(Cn1c(=O)n(C2CCCCC2)c(=O)c2cccnc21)Nc1cccc(C(F)(F)F)c1 do in these assays?
FBW7 activator: 0.4; MITF primary: 3.4; TEAD-YAP inh: 15.4; GPR151 ag: 1.0

How did O=C(CCCc1ccccc1)Nc1ccc(O)cc1C(=O)O do in these assays?
FBW7 activator: 0.3; MITF primary: 4.2; TEAD-YAP inh: 8.7; GPR151 ag: -1.5

Results for O=C(O)C1CSC(c2ccsc2)N1 (stereo unspecified) ?
FBW7 activator: 0.7; MITF primary: 23.4; TEAD-YAP inh: 2.4; GPR151 ag: 5.3*; GPR151 conf act: -0.3; GPR119 counter: -2.3

Results for COC(=O)c1nsc(Cl)c1Cl ?
FBW7 activator: 0.1; MITF primary: 10.1; TEAD-YAP inh: 8.0; GPR151 ag: 6.8*; GPR151 conf act: -0.4; GPR119 counter: -8.0

What do the screens show for `CCOP(=O)(OCC)c1nc(-c2cccc([N+](=O)[O-])c2)oc1N1CCCCC1`?
FBW7 activator: -0.1; MITF primary: 3.3; TEAD-YAP inh: -5.3; GPR151 ag: 10.9*; GPR151 conf act: 0.6; GPR119 counter: 5.2

Results for CC(C)n1cnc2c(NCCc3ccc(O)cc3)nc(-c3ccc(C(=O)NC4CC4)cc3)nc21 ?
FBW7 activator: 0.6; MITF primary: 13.5; TEAD-YAP inh: 24.8; GPR151 ag: -1.3

What do the screens show for `COc1ccc(CSc2nnnn2C)cc1F`?
FBW7 activator: 0.1; MITF primary: 3.4; TEAD-YAP inh: -7.7; GPR151 ag: 5.5*; GPR151 conf act: -0.1; GPR119 counter: -7.0

What do the screens show for `CC(=O)N1CCN(Cc2cccc(F)c2)CC1`?
FBW7 activator: 0.1; MITF primary: 9.8; TEAD-YAP inh: 15.4; GPR151 ag: 5.4*; GPR151 conf act: 0.1; GPR119 counter: 3.0

What do the screens show for `NC(=O)c1cc([N+](=O)[O-])ccc1N1CCOCC1`?
FBW7 activator: 0.3; MITF primary: -2.0; TEAD-YAP inh: -2.6; GPR151 ag: 0.1

What do the screens show for `O=C(NCCc1nnc2n1CCN(Cc1ccnc3ccccc13)CC2)c1ccco1`?
FBW7 activator: -0.1; MITF primary: -13.8; TEAD-YAP inh: -11.6; GPR151 ag: -0.5

What do the screens show for `CC(C)c1ccc(/C=N/Nc2nncc(=O)[nH]2)cc1`?
FBW7 activator: -0.6; MITF primary: 17.1; TEAD-YAP inh: -43.6; GPR151 ag: 5.6*; GPR151 conf act: 0.0; GPR119 counter: -12.0

Results for CCOc1ccccc1NC(=O)C1=C(C)NC(=O)NC1c1ccccc1Br (stereo unspecified) ?
FBW7 activator: 0.1; MITF primary: 11.8; TEAD-YAP inh: 5.0; GPR151 ag: 1.5

What do the screens show for `COc1cc(/C=C/c2nnc3c4ccccc4ncn23)cc(OC)c1OC`?
FBW7 activator: 0.1; MITF primary: -1.9; TEAD-YAP inh: 0.7; GPR151 ag: 8.4*; GPR151 conf act: 0.6; GPR119 counter: 9.2

Results for O=C(Oc1ccc(OC(=O)c2cccnc2)c(Cl)c1)c1cccnc1 ?
FBW7 activator: 0.0; MITF primary: 4.3; TEAD-YAP inh: 6.3; GPR151 ag: -0.7
